About 7,900 targets were measured; listed, in parts, are those with a hit and a random draw of the rest. About 0.6% of all pairs of compound and target were hits.
Key:
Assay in all cases: log2 fold change, soluble protein after heating vs DMSO (PISA); higher = thermal stabilisation; K562 cells, 10 uM, 30 min; active = over 0.2 and 3.5 SD of the protein, either way, in both replicates (recomputed)
[1] = compound: NC(=O)Nc1cc(-c2cccc(F)c2)sc1C(=O)N[C@H]1CCCNC1
Procedure, shortened: (§1)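 Values are thermal stability changes relative to control samples and are taken from duplicates. They are stated as log2 fold changes. Before quantification by TMTpro 16plex LC-MS/MS with equalised channel sums, K562 cells at 2×10^6 cells/mL were treated with 10 μM compound for 30 min, heated in aliquots for 3 min across 48°C-58°C, pooled, extracted in PBS with 0.5% NP-40 at 4°C, and centrifuged at 21,000xg for 90 min to give the soluble supernatant.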

[2] = compound: NC(=O)c1cnc(N[C@@H]2CCCC[C@@H]2N)nc1Nc1cccc(-n2nccn2)c1
Procedure, shortened: as §1

[3] = compound: NC1(c2ccc(-c3nc4ccn5c(=O)[nH]nc5c4cc3-c3ccccc3)cc2)CCC1
Procedure, shortened: as §1

[4] = compound: NCC(=O)Nc1ccc(-n2nc(C(F)(F)F)cc2-c2ccc3c(ccc4ccccc43)c2)cc1
Procedure, shortened: as §1

[5] = compound: Nc1ccccc1NC(=O)c1ccc(CNC(=O)OCc2cccnc2)cc1 [entinostat]
Procedure, shortened: as §1

[6] = compound: O=C(CCCCCCNC(=O)c1cnc(N(c2ccccc2)c2ccccc2Cl)nc1)NO [citarinostat]
Procedure, shortened: as §1

[7] = compound: O=C(O)c1ccc2c(c1)nc(Nc1cccc(Cl)c1)c1ccncc12 [silmitasertib]
Procedure, shortened: as §1

[8] = compound: O=C1NC(=O)C(c2cnc3ccccn23)=C1c1cn2c3c(cc(F)cc13)CN(C(=O)N1CCCCC1)CC2
Procedure, shortened: as §1

[9] = compound: c1cc(OCCN2CCCCC2)cc(-c2n[nH]c3ccc(-c4nnc[nH]4)cc23)c1
Procedure, shortened: as §1

[10] = compound: c1cn2cc(-c3ccc4cn[nH]c4c3)nc(Nc3ccc(N4CCOCC4)cc3)c2n1 [entospletinib]
Procedure, shortened: as §1

[11] = compound: O=C(CCCCCCC(=O)Nc1ccccc1)NO [vorinostat]
Procedure, shortened: as §1

Measured: log2 fold change

EEF1A1 (UniProt P68104)
inactive: [1] -0.046 | [2] 0.084 | [3] 0.091 | [4] 0.191 | [5] -0.017 | [6] -0.04 | [7] -0.11 | [8] 0.023 | [9] 0.07 | [10] 0.046

EZH2 isoform 2 (UniProt Q15910)
inactive: [1] 0.316 | [2] -0.004 | [3] 0.342 | [4] 0.33 | [5] -0.039 | [7] 0.046 | [8] -0.118

FAM50A (UniProt Q14320)
inactive: [1] 0.003 | [2] -0.008 | [3] -0.087 | [4] -0.082 | [5] 0.045 | [11] 0.011 | [6] 0.095 | [7] 0.071 | [8] -0.001 | [9] -0.019 | [10] -0.006

ERCC6 (UniProt Q03468)
inactive: [1] -0.288 | [2] -0.022 | [3] -0.062 | [4] 0.034 | [5] -0.191 | [11] -0.003 | [6] -0.213 | [7] 0.079 | [8] 0.013 | [9] -0.236 | [10] 0.045

ELAC1 (UniProt Q9H777)
inactive: [1] 0.014 | [2] 0.053 | [4] -0.082 | [5] -0.202 | [11] 0.285 | [6] 0.05 | [8] 0.075 | [9] -0.05 | [10] 0.069

CYB561A3 isoform 2 (UniProt Q8NBI2)
inactive: [1] -0.019 | [2] -0.075 | [3] -0.066 | [5] -0.004 | [11] -0.254 | [6] -0.081 | [7] 0.04 | [9] 0.035 | [10] 0.315

EDEM2 (UniProt Q9BV94)
inactive: [1] 0.004 | [2] -0.108 | [3] -0.054 | [4] -0.039 | [5] -0.003 | [11] 0.001 | [7] 0.027 | [8] -0.029

ENTR1 (UniProt Q96C92)
inactive: [4] -0.284

DERPC (UniProt P0CG12)
inactive: [3] 0.008 | [4] -0.16 | [11] -0.042 | [6] -0.049 | [7] -0.024 | [9] -0.045 | [10] 0.125

DOLPP1 (UniProt Q86YN1)
UniProt Q86YN1, sequence (Q86YN1 whole entry, looked up): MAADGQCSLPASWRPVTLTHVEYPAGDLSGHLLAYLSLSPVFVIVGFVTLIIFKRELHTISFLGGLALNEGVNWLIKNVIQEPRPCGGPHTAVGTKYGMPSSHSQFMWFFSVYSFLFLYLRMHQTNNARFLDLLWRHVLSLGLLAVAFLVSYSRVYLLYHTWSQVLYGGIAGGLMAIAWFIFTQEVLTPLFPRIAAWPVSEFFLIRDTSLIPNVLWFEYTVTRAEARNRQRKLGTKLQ
inactive: [2] -0.102 | [3] -0.053 | [4] -0.003 | [6] 0.075 | [7] 0.008 | [9] -0.007 | [10] 0.055

DNAH10 (UniProt Q8IVF4)
inactive: [1] 0.057 | [3] -0.045 | [4] 0.026 | [5] -0.041 | [11] 0.083 | [6] 0.242 | [7] -0.101 | [8] -0.102 | [9] 0.172 | [10] -0.132

ELF1 (UniProt P32519)
inactive: [1] -0.124 | [2] -0.044 | [5] -0.11 | [6] -0.089 | [8] -0.075 | [9] -0.18 | [10] -0.082

CWF19L2 (UniProt Q2TBE0)
inactive: [1] 0.129 | [2] 0.013 | [5] -0.134 | [11] -0.184 | [6] 0.13 | [9] -0.001 | [10] -0.162

DNAH5 (UniProt Q8TE73)
inactive: [1] -0.029 | [3] -0.077 | [4] 0.016 | [5] -0.037 | [11] -0.103 | [6] 0.047 | [7] 0.001 | [8] 0.014 | [9] 0.029 | [10] -0.039

CTNNBL1 (UniProt Q8WYA6)
UniProt Q8WYA6, sequence (Q8WYA6 whole entry, looked up): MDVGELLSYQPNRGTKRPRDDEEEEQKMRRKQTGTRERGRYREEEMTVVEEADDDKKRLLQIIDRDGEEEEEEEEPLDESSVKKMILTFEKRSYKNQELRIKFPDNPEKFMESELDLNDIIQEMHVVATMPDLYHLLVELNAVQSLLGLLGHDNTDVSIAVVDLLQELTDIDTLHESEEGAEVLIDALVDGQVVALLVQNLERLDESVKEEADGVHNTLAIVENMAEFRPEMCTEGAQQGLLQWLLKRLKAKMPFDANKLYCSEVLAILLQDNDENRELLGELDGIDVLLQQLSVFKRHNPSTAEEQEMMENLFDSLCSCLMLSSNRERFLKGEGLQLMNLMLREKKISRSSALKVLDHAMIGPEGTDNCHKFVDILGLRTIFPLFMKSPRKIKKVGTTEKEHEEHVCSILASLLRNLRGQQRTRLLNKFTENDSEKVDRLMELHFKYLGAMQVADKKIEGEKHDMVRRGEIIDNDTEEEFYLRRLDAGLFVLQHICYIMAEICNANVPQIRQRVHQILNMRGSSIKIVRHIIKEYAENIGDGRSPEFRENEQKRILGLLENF
inactive: [4] 0.175 | [6] 0.057 | [9] -0.068 | [10] 0.069

EEF1D isoform 3 (UniProt P29692)
inactive: [3] 0.2 | [7] -0.401

DCAF12 (UniProt Q5T6F0)
inactive: [1] -0.025 | [3] -0.201 | [5] -0.003 | [11] -0.021 | [6] -0.033 | [7] 0.051 | [9] 0.055 | [10] 0.025

FAM160A2 isoform 2 (UniProt Q8N612)
inactive: [3] 0.158 | [4] -0.26 | [11] -0.009 | [6] -0.154 | [7] 0.057 | [8] 0.026 | [9] 0.068 | [10] 0.039

EHBP1 (UniProt Q8NDI1)
inactive: [2] -0.092 | [3] 0.017 | [11] -0.034 | [6] -0.009 | [7] 0.087 | [9] -0.14 | [10] -0.082

DENND1A isoform 6 (UniProt Q8TEH3)
inactive: [4] -0.119

CYP24A1 (UniProt Q07973)
inactive: [2] 0.045 | [3] 0.43 | [4] 0.21 | [11] 0.067 | [6] -0.002 | [7] 0.099 | [9] 0.109 | [10] 0.019

EPHX2 (UniProt E5RI53)
inactive: [8] -0.058

ELMO1 (UniProt Q92556)
inactive: [1] -0.07 | [3] -0.146 | [4] -0.316 | [5] 0.093 | [7] 0.04 | [8] -0.104

FAM117B (UniProt Q6P1L5)
inactive: [2] -0.159 | [4] 0.229 | [11] 0.059 | [6] -0.047 | [8] -0.144 | [9] 0.105 | [10] 0.009

FADS1 (UniProt F5GYH4)
inactive: [4] -0.191

DNAJB1 (UniProt M0R128)
inactive: [4] -0.151

CTSS (UniProt P25774)
inactive: [1] -0.054 | [4] 0.053 | [5] -0.013 | [11] 0.15 | [6] 0.19 | [9] -0.089 | [10] 0.07

ENTPD7 (UniProt Q9NQZ7)
inactive: [1] 0.024 | [3] -0.052 | [5] 0.236 | [6] 0.131 | [7] -0.357 | [8] -0.098 | [9] -0.138 | [10] 0.096

DDB1 isoform 2 (UniProt Q16531)
UniProt Q16531, sequence (Q16531 whole entry, looked up): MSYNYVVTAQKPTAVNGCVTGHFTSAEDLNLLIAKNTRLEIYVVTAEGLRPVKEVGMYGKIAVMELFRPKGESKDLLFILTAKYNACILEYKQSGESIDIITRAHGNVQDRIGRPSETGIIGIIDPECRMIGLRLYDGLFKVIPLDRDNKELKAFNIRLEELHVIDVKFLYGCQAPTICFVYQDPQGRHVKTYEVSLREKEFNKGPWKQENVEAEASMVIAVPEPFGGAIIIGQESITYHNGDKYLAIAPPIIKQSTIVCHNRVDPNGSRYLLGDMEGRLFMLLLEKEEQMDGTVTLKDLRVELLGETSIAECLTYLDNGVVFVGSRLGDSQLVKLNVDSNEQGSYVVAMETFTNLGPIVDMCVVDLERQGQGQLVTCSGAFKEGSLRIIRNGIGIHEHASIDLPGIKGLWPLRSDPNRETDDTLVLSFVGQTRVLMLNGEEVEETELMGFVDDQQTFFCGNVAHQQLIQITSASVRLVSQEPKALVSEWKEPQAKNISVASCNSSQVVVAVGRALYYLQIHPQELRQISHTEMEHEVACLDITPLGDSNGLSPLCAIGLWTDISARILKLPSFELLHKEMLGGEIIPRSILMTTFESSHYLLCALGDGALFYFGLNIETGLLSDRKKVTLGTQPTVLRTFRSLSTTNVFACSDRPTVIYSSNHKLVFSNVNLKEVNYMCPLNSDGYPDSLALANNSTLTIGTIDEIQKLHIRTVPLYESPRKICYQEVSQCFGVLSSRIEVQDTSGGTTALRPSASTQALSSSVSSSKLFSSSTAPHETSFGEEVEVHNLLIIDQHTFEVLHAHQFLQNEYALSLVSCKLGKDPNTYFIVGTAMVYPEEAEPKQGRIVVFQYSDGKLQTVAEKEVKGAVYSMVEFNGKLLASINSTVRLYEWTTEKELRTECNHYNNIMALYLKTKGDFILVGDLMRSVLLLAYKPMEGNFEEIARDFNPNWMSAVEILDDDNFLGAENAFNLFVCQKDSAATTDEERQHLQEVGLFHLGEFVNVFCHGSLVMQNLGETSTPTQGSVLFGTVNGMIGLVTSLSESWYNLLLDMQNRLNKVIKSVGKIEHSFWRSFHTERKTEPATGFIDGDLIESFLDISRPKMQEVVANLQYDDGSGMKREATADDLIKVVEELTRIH
inactive: [1] -0.295 | [5] -0.237 | [11] -0.032 | [6] -0.203 | [8] -0.09 | [9] -0.12 | [10] 0.162

DLK1 (UniProt P80370)
inactive: [4] -0.061 | [6] -0.018 | [8] -0.109 | [9] -0.203 | [10] 0.076

EDRF1 (UniProt Q3B7T1)
inactive: [1] -0.062 | [3] -0.044 | [5] -0.055 | [11] 0.083 | [6] -0.044 | [7] -0.031 | [8] -0.057 | [9] -0.103 | [10] -0.036

DNM2 isoform 4 (UniProt P50570)
inactive: [1] -0.033 | [3] -0.318 | [5] 0.342 | [11] -0.068 | [6] -0.113 | [7] 0.116 | [8] 0.19 | [9] 0.06 | [10] -0.257

DDX46, A0A0C4DG89
inactive: [3] -0.177 | [7] -0.288 | [8] -0.148

EID1 (UniProt Q9Y6B2)
UniProt Q9Y6B2, sequence (Q9Y6B2 whole entry, looked up): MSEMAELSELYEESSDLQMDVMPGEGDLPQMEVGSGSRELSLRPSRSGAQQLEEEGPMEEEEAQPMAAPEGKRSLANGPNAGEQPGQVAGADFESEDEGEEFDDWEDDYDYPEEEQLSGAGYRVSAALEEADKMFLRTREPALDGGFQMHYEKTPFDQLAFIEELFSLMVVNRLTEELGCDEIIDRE
inactive: [1] -0.078 | [3] -0.055 | [5] 0.086 | [11] -0.457 | [7] -0.156 | [8] -0.652

DNAJC24 (UniProt Q6P3W2)
inactive: [1] 0.023 | [3] 0.011 | [4] -0.129 | [5] 0.055 | [6] 0.102 | [7] 0.052 | [8] -0.059 | [9] -0.169 | [10] 0.186

EPHB4 (UniProt P54760)
inactive: [1] -0.207 | [3] -0.102 | [5] 0.122 | [7] 0.18

EIF4G1 (UniProt Q04637)
UniProt Q04637, sequence (Q04637 whole entry, looked up): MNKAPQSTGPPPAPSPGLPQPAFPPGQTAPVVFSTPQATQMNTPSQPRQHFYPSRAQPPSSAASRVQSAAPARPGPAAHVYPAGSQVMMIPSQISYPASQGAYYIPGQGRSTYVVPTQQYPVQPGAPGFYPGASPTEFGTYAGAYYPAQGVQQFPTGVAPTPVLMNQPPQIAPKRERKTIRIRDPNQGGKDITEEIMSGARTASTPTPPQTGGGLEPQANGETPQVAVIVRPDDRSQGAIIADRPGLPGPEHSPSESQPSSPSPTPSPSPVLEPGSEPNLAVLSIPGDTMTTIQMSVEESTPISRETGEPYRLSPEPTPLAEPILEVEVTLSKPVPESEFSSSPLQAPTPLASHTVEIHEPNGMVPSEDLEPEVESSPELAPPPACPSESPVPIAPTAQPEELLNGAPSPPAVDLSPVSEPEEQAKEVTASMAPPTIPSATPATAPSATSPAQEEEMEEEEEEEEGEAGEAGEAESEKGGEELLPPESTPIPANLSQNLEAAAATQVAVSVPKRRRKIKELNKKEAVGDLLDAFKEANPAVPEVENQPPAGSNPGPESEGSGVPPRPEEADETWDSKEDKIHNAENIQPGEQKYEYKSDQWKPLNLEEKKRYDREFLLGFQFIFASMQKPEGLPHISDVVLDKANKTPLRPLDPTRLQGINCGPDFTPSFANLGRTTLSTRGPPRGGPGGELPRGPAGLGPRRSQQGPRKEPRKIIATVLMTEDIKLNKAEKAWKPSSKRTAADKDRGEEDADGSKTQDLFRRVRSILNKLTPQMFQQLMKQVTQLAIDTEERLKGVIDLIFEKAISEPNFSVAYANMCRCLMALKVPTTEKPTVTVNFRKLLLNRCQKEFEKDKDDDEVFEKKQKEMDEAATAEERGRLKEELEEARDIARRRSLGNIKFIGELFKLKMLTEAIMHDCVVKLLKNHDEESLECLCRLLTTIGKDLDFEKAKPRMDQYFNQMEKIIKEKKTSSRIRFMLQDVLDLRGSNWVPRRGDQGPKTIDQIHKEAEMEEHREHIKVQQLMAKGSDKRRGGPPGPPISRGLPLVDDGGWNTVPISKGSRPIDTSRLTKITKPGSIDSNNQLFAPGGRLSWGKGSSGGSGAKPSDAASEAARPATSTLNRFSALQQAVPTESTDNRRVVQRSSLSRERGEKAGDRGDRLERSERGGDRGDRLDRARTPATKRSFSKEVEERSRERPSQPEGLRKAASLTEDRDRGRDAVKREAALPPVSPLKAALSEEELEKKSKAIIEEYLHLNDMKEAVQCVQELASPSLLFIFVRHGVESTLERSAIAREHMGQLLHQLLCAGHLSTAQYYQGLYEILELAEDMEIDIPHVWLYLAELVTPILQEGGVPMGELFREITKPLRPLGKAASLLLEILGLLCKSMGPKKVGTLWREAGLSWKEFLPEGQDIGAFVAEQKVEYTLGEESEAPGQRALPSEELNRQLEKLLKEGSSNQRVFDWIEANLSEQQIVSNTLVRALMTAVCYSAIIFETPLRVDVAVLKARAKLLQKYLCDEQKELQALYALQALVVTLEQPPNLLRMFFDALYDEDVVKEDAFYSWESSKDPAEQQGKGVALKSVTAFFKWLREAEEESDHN
inactive: [2] -0.14 | [4] -0.075 | [11] 0.085

F2RL3 (UniProt Q96RI0)
inactive: [2] 0.003 | [4] -0.085

DNAL1 (UniProt Q4LDG9)
inactive: [2] 0.035 | [4] 0.05 | [8] -0.26

DOP1A (UniProt Q5JWR5)
inactive: [3] 0.106 | [4] -0.051 | [7] -0.056 | [8] 0

ELOVL7 (UniProt A1L3X0)
inactive: [2] -0.001 | [8] -0.09

DHPS (UniProt M0R1T2)
inactive: [1] 0.063 | [5] 0.072

DCAF4 (UniProt Q8WV16)
UniProt Q8WV16, sequence (Q8WV16 whole entry, looked up): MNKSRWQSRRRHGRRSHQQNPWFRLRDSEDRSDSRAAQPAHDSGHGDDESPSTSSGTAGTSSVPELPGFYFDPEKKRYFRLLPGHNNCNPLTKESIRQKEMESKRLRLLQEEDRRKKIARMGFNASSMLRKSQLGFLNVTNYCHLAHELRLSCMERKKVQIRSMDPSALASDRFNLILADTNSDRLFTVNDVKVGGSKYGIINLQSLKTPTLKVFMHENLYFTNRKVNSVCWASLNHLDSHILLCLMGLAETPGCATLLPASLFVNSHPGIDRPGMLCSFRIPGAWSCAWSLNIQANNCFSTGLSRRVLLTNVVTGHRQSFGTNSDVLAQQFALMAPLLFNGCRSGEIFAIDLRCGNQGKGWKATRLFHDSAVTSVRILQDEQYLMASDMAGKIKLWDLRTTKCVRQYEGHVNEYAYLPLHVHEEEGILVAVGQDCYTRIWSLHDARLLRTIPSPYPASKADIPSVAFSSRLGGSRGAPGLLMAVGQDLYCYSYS
inactive: [1] -0.046 | [3] -0.127 | [5] 0.005 | [11] 0.238 | [6] -0.1 | [7] 0.066 | [8] -0.096 | [9] -0.094 | [10] -0.146

FAM135A (UniProt Q9P2D6)
inactive: [1] 0.069 | [4] -0.024 | [5] -0.03 | [8] -0.088

ERF (UniProt P50548)
inactive: [1] -0.53 | [5] -0.019 | [11] 0.023 | [8] -0.273

EIF2AK3 (UniProt Q9NZJ5)
inactive: [2] 0.056 | [3] -0.211 | [11] -0.02 | [6] -0.039 | [7] -0.085 | [8] 0.127 | [9] 0.097 | [10] -0.03

EEF2K (UniProt O00418)
UniProt O00418, sequence (O00418 whole entry, looked up): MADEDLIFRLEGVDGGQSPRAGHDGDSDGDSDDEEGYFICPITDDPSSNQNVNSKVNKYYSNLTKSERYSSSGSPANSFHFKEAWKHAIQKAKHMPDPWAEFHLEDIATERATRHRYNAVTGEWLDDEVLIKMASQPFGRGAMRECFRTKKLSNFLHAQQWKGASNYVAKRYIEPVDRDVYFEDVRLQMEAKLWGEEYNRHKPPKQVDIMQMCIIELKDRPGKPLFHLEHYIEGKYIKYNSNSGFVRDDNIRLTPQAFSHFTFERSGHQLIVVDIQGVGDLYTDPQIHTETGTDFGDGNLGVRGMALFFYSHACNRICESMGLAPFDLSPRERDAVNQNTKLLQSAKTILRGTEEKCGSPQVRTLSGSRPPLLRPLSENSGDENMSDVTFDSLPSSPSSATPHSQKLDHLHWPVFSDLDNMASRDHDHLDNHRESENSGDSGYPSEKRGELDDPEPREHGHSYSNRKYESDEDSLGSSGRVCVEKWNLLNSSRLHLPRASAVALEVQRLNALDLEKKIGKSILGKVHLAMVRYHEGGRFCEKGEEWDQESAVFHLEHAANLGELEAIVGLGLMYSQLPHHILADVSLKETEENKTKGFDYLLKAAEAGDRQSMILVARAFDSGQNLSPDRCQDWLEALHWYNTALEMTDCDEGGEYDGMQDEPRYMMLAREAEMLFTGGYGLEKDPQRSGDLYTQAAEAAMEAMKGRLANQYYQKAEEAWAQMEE
inactive: [3] -0.119 | [4] -0.114 | [11] 0.19 | [6] -0.05 | [7] 0.216 | [8] 0.178 | [9] 0.012 | [10] 0.09
